Here are results for eight molecules from PubChem BioAssay (NCATS).

Results filed as inconclusive are left out. This is one part of the list. Calls of active or inactive are those of the source. Unless noted, calls come from the whole dose curve; as a rule, active = well fitted curve in the direction sought with a large enough effect; inconclusive = small, poorly fitted or top-dose-only effect, or another doubt; inactive = no such curve, though single readings can be large; an effect the other way counts as inactive or inconclusive. A value given as a limit tells only on which side of the number the result lay.

Assay [1] has as its target Pyruvate kinase (Leishmania mexicana) (UniProt Q27686). Briefly: qHTS Validation Assay for Activators of Leishmania Mexicana Pyruvate Kinase (AID 959). Conditions: purified L. mexicana pyruvate kinase, enzyme activity. In short, it runs like this:
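Eight-point qHTS titrations in triplicate, data normalized to DMSO neutral control. Reaction: 0.2 nM LmPYK E451W mutant, 0.5 mM PEP, 0.1 mM ADP, 7 mM MgCl2, pH 7.2, one hour at room temperature; luminescent ATP detection.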

Assay [2] deals with Pyruvate kinase PKM (Homo sapiens) (UniProt P14618). Briefly: qHTS Assay for Inhibitors of Human Muscle Pyruvate Kinase (AID 958). Conditions: purified human PKM enzyme activity; series mostly up to 57.5 µM. In short, it runs like this: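 Human PKM2 activity is measured as ATP generation, detected by luciferase-coupled luminescence. The enzyme (0.1 nM) acts on 0.5 mM PEP and 0.1 mM ADP for 1 h at ambient temperature; data are normalized to uninhibited and full-inhibition wells.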

For assay [3], the target named is Lysosomal acid glucosylceramidase (Homo sapiens) (UniProt P04062). The experiment in a line: Glucocerebrosidase-p2 (AID 348; in the data active = potency below about 10 µM; note: potency is the fitted concentration of half-maximal effect). Conditions: purified GBA, blue fluorogenic substrate, 40 min. In a few lines:
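Normal human glucocerebrosidase (0.2 nM) with blue fluorogenic substrate (80 uM final) in citrate/phosphate pH 5.9 with 10mM sodium taurocholate, 0.01% tween-20; 40 min RT, NaOH/glycine stop; fluorescence Ex 365/Em 440; AC50 from a titration from 0.6 nM upwards.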

Assay [4] deals with Glutathione peroxidase 1 (Homo sapiens) (UniProt P07203). The experiment in a line: Primary qHTS Assay for Inhibitors of Recombinant Selenoprotein Glutathione Peroxidase 1 (GPX1) (AID 1845191). Note: nearly all actives have a fitted effect of over 65% in size. The settings on record: recombinant GPX1, GR-coupled NADPH fluorescence, 15 min; series mostly up to 48.8 µM. In a few lines:
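GR-coupled readout: NADPH consumption tracked by fluorescence, ex 340/em 450 nm, at t=0 and after 15 min at RT. Final mix 10 nM GPX1, 1 mM GSH, 0.5 mM CHP, 0.5 mM NADPH, 100 nM GR, 0.01% BSA, following 30 min enzyme–compound preincubation.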
On the technique in general: Quantitative high-throughput screening tests each substance at several concentrations.

Assay [5] deals with Dual specificity protein kinase CLK4 (Homo sapiens) (UniProt Q9HAZ1). The experiment in a line: qHTS Assay for Inhibitors of CDC-like Kinase 4 (Kinase-Glo Assay) (AID 1770). Note: potency is the fitted concentration of half-maximal effect; nearly all actives have a fitted effect of over 65% in size. Conditions: recombinant Clk4, Kinase-Glo ATP depletion luminescence; series mostly up to 66.7 µM. In a few lines:
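Inhibition was judged from remaining ATP, measured by Ultra-Glo luciferase bioluminescence after Clk4 (25 nM) had acted on RS peptide at 1 uM ATP for 4.5 hours, room temperature.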

For assay [6] the target is unchanged. The experiment in a line: qHTS Assay for Inhibitors of CDC-like Kinase 4 (ADP-Glo Assay) (AID 1771). Note: potency is the fitted concentration of half-maximal effect; nearly all actives have a fitted effect of over 70% in size. Conditions: recombinant CLK4, ADP-Glo luminescence; series mostly up to 80 µM. In a few lines:
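ADP production was read by ADP-Glo luminescence after residual ATP depletion, following 1 h room-temperature reaction of 25 nM Clk4, 1 uM ATP and 100 uM RS peptide with MgCl2, EGTA, DTT and Triton X-100.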

For assay [7] the target is unchanged. Briefly: qHTS Assay for Inhibitors of CDC-like Kinase 4 (ADP-FP Assay) (AID 1795). Note: potency is the fitted concentration of half-maximal effect; nearly all actives have a fitted effect of over 60% in size. The settings on record: Transcreener ADP fluorescence polarization; series mostly up to 50 µM. In short, it runs like this:
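Inhibition of ADP formation by 6.25 nM Clk4 is measured using 1 uM ATP and 100 uM RS repeat peptide over one hour. Produced ADP displaces a fluorescent tracer from antibody, lowering polarization.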

Assay [8] addresses Flap endonuclease 1 (Homo sapiens) (UniProt P39748). The experiment in a line: qHTS Assay for the Inhibitors of FEN1: Confirmatory Assay for Cherry-picked Compounds (AID 720498). Note: potency is the fitted concentration of half-maximal effect; nearly all actives have a fitted effect of over 60% in size. Conditions: FEN1 flap cleavage, TAMRA/BHQ2 fluorogenic DNA substrate. In short, it runs like this:
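Human FEN1 (10 nM reagent) was preincubated with compounds for 15 min at room temperature, then 50 nM final double-flap DNA substrate (5'-TAMRA flap, BHQ-2 quencher strand) was added. Fluorescence (ex 525/em 598 nm) was read at 0 and 15 min.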

A short description of assay [9]: qHTS for Inhibitors of the vitamin D receptor (VDR): Hit Validation using a Cytotoxicity Assay (AID 602204).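 Note: plate controls were DMSO for no effect and high-concentration cycloheximide for full effect; nearly all actives have a fitted effect of over 75% in size.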 Conditions: cytotoxicity counter-screen, cell viability; series mostly up to 48.3 µM. In a few lines: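 Cytotoxicity counterscreen measuring cellular ATP by CellTiter-Glo luminescence. Cells (20,000/well) plated 4 hours before compound addition, then exposed for 18 hours. Cycloheximide at high concentration as positive control, DMSO as negative.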

Assay [10] is described as follows: qHTS profiling of the MIPE4 collection as inhibitors of Plasmodium falciparum (3D7) proliferation (AID 743344; call rule not given here;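 note: scaled between DMSO vehicle wells and 0.29 µM artemisinin as full inhibition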). Conditions: P. falciparum 3D7 in erythrocytes, SYBR Green DNA fluorescence, 72 h; at 5.51 µM (top of the series) unless noted. In a few lines:
(§1)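 Parasite DNA was quantified by SYBR Green I fluorescence (ex 485, em 535 nm) after overnight lysis in saponin/Triton buffer at room temperature. Cultures at 0.3% parasitemia and 2.5% hematocrit were first exposed to compound for 72 h at 37 C; signals were normalised to artemisinin (0.29 uM) and vehicle wells.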

The nature of assay [11]: qHTS profiling of the MIPE4 collection as inhibitors of Plasmodium falciparum (DD2) proliferation (AID 743345; call rule not given here). The settings on record: P. falciparum Dd2 in erythrocytes, SYBR Green DNA, 72 h; at 5.51 µM (top of the series) unless noted. In short, it runs like this: as §1
Assay [12] in a line: qHTS profiling of the MIPE4 collection as inhibitors of Plasmodium falciparum (DD2) proliferation (Rep 2) (AID 743346; call rule not given here). Conditions: P. falciparum Dd2 in erythrocytes, SYBR Green DNA, 72 h; at 5.51 µM (top of the series) unless noted. In short, it runs like this:
as §1

Assay [13] is described as follows: qHTS profiling of the MIPE4 collection as inhibitors of Plasmodium falciparum (HB3) proliferation (AID 743347; call rule not given here;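 note: plate controls were DMSO vehicle wells for no effect and artemisinin wells for full effect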). The settings on record: P. falciparum HB3 in erythrocytes, SYBR Green DNA, 72 h; at 5.51 µM (top of the series) unless noted. In a few lines:
as §1

Assay [14] can be described thus: Cell Viability - BJ (AID 421; calls by dose curve;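 note: potency is the fitted concentration of half-maximal effect; cells exposed to compound for 40 hours at 37 °C before readout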). Conditions: BJ fibroblast viability, qHTS. In short, it runs like this: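 Quantitative HTS: ATP depletion in BJ cells after 40 hr compound exposure in complete culture medium, detected with CellTiter-Glo; AC50 from standard Hill fits.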
A short description of assay [15]: Cell Viability - Hek293 (AID 427;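 active = compounds whose dose-response curve shows a full or clear partial loss of cell viability, called from curve shape rather than a numeric limit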;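 note: potency is the fitted concentration of half-maximal effect; cells exposed to compound for 40 hours at 37 °C before reading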). The settings on record: qHTS. In short, it runs like this:
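AC50 values derive from Hill-modelled concentration-response of ATP-based luminescence, normalized between DMSO-only and 100 uM tamoxifen controls. Cells were exposed in complete culture medium for 40 hr at 37 °C before detection.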

The nature of assay [16]: Cell Viability - HepG2 (AID 433; calls by dose curve;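 note: potency is the fitted concentration of half-maximal effect; potency for ATP loss meaning cytotoxicity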). Conditions: qHTS. In short, it runs like this: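 Cytotoxicity is scored as loss of intracellular ATP in HepG2 cells exposed to compounds for 40 h. Concentration-response curves, normalized to DMSO and 100 uM tamoxifen, give AC50 values.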
A short description of assay [17]: Cell Viability - MRC5 (AID 434; calls by dose curve;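 note: potency is the fitted concentration of half-maximal effect; cells exposed to compound for 40 hours at 37 °C; potency reflects cytotoxicity seen as loss of intracellular ATP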). Conditions: MRC5 lung fibroblast viability, qHTS. In short, it runs like this: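 ATP luminescence read-out (CellTiter-Glo, 20 min RT) after 40 hr, 37 °C compound exposure of 1500 MRC5 cells/well. Data normalized to DMSO (basal) and 100 uM tamoxifen (100% inhibition); AC50 from standard Hill equation.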
The nature of assay [18]: Cell Viability - SK-N-SH (AID 435; calls by dose curve;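 note: potency is the fitted concentration of half-maximal effect; compound exposure lasted 40 h at 37 °C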). The settings on record: SK-N-SH neuroblastoma cell viability qHTS. In short, it runs like this:
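Cells seeded at 1500 per well and incubated 5 hr at 37 °C. Compound added, then 40 hr at 37 °C. CellTiter-Glo added, 20 min at room temperature, luminescence read.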

Assay [19] is described as follows: Cell Viability - N2a (AID 540).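 Note: plate controls were DMSO alone for no effect and tamoxifen control for full effect; nearly all actives have a fitted effect of over 45% in size.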 Conditions: N2a mouse neuroblastoma cell viability; series mostly up to 92.2 µM. In a few lines:
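CellTiter-Glo ATP luminescence, read 20 min after reagent at room temperature, reported viability following 40 h compound treatment at 37 °C. N2a mouse neuroblastoma cells seeded 1500/well; Hill equation gave AC50.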

Assay [20] can be described thus: Cell Viability - NIH 3T3 (AID 541).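 Note: plate controls were DMSO alone for no effect and tamoxifen positive control for full effect; nearly all actives have a fitted effect of over 25% in size.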 Conditions: NIH 3T3 cell viability, qHTS; series mostly up to 92.2 µM. In short, it runs like this:
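Intracellular ATP (CellTiter-Glo luminescence, 20 min at room temperature) measured after 40 hr compound exposure at 37 °C of 1000 NIH 3T3 mouse fibroblasts/well in complete medium; AC50 derived by Hill-equation modelling of qHTS concentration-response curves.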

Sequence of Dual specificity protein kinase CLK4 (Homo sapiens) (Q9HAZ1 whole entry, looked up): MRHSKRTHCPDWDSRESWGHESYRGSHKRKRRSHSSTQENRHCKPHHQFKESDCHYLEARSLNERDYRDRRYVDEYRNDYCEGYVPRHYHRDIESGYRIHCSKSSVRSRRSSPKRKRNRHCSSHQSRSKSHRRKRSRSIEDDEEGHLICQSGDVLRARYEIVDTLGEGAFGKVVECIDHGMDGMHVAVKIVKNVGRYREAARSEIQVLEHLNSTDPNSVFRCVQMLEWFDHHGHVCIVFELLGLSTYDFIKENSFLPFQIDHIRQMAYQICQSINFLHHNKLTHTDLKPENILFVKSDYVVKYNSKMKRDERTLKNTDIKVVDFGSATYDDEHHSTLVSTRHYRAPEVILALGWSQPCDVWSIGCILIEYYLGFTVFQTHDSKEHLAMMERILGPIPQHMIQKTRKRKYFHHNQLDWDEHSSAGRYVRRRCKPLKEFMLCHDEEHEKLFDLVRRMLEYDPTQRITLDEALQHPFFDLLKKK
Sequence of Glutathione peroxidase 1 (Homo sapiens) (P07203 whole entry, looked up): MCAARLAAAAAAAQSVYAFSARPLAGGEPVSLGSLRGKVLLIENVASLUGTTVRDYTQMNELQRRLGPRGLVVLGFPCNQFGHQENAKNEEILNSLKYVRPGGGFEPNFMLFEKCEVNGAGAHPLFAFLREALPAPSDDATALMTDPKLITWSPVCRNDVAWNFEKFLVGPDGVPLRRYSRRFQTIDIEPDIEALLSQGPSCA
Sequence of Pyruvate kinase PKM (Homo sapiens) (P14618 whole entry, looked up): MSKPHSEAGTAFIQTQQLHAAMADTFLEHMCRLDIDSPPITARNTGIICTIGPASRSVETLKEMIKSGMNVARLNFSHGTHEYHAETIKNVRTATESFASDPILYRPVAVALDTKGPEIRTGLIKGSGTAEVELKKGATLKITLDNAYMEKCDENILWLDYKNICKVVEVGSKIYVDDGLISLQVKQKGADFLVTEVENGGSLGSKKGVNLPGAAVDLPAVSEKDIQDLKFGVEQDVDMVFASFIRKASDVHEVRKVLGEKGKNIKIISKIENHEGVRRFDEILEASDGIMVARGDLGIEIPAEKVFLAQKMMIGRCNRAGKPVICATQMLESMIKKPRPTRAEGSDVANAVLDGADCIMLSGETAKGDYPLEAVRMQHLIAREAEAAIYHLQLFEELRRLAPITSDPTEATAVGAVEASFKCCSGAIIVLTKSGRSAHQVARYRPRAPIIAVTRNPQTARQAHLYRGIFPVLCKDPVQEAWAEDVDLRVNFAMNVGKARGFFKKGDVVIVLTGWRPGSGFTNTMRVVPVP
Sequence of Lysosomal acid glucosylceramidase (Homo sapiens) (P04062 whole entry, looked up): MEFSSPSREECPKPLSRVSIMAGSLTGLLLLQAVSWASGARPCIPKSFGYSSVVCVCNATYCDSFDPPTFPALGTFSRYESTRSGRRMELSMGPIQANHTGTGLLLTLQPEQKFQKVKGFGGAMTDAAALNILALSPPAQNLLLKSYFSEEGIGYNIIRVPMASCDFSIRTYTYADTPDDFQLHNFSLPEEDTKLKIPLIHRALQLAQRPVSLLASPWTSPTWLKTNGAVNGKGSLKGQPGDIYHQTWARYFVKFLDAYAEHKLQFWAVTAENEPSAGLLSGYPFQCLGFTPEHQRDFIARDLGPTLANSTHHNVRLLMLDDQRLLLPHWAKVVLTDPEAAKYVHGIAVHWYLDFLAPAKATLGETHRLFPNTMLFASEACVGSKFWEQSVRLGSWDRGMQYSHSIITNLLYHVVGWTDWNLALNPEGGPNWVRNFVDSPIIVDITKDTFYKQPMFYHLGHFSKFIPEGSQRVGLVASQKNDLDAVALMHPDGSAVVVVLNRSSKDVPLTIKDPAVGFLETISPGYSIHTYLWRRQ
Sequence of Pyruvate kinase (Leishmania mexicana) (Q27686 2-499 E452W): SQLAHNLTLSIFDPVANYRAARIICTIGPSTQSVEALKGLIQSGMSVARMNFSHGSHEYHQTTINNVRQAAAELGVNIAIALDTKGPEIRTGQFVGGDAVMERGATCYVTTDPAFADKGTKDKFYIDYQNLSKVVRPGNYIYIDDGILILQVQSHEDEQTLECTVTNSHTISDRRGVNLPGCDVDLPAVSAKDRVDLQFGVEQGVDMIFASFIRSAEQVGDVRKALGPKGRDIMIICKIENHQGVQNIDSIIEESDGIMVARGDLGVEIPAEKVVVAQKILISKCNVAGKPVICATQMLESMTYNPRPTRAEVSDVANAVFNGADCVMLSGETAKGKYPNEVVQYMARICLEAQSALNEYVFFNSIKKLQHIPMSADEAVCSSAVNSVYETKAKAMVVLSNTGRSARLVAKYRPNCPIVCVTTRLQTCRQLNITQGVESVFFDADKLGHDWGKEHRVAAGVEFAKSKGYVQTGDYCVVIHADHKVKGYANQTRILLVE
Sequence of Flap endonuclease 1 (Homo sapiens) (P39748 whole entry, looked up): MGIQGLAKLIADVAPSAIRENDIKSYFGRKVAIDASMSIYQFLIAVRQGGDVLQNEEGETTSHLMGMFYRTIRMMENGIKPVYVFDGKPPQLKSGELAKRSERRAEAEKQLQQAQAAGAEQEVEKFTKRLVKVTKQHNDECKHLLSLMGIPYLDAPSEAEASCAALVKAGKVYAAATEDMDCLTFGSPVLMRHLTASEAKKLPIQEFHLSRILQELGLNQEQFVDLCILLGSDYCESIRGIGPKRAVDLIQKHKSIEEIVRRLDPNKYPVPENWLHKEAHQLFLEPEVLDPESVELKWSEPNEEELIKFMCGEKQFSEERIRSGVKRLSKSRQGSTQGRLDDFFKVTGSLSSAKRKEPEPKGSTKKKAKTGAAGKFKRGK

For the molecule `CC(=O)OCC1=C(C(=O)O)N2C(=O)[C@@H](NC(=O)Cc3cccs3)[C@@H]2SC1`, the Potency in [1] was 25.1 µM (active).
With `CN1CCc2cccc3c2[C@@H]1Cc1ccc(O)c(O)c1-3`, in [2], the outcome was inactive.
Regarding `CC(C)(S)[C@H](N)C(=O)O`, the Potency in [3] is > 11.4 µM (inactive). Besides, in [4], the outcome is “inactive [at 4.49 µM]”.
In the case of `CS(=O)(=O)Nc1cccc(-c2nc(NC3CC3)c3ccccc3n2)c1`, the figures for the Potency in assay [5], in [6] and in assay [7] were 7.94 µM (active), 10 µM (active) and 12.6 µM (active), respectively.
Regarding `CCC1CCCCN1CCCNC(=O)c1cc2c(Cl)nc3ccccc3c2s1` (stereo not given), in assay [8], the Potency was 33.8 µM (active).
Consider `CCCCOc1ccc(CN2C(=O)C(=O)c3cc(Br)cc(C)c32)cc1OC`, for which, in assay [9], the molecule was called inactive.
Molecule `CC1CC2C3CCC4=CC(=O)C=C[C@@]4(C)[C@]3(F)C(O)C[C@]2(C)[C@]1(O)C(=O)CO` (stereo not given in full) gave a parasite growth, % of DMSO control in assay [10] of 31.9% [at 28.5 µM]. Also, the parasite growth remaining, % of DMSO control (lower = more inhibition) in [11] is 90.9% [at 28.5 µM]. The molecule further had a parasite growth, % of control (lower = inhibition) in assay [12] of 44.9% [at 28.5 µM]. This molecule showed a growth, % of control in assay [13] of 11.4% [at 28.5 µM].
In the case of `CN(C)CCOC(c1ccccc1)c1ccccc1` (tested in a mixture with another compound), the Potency in [14], in assay [15], in [16], in assay [17] and in assay [18] was > 92 µM (inactive) each time. Besides, the outcome in assay [19] and in assay [20] was inactive.
